Screens deposited in PubChem BioAssay by National Center for Advancing Translational Sciences (NCATS).
VDR inhibitor – Inhibitors of the vitamin D receptor (VDR): qHTS; VDR-SRC2-3 peptide fluorescence polarization, 2 h; Vitamin D3 receptor (Homo sapiens), P11473; Potency, µM, for the others: max response, negative = inhibition, usual class: inhibitors; hit rate 0.93% among 400,000; note: % is set by controls: 0 for no effect and ±100 for the full control effect
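Signal is fluorescence polarization, reporting how far test compounds block the interaction of VDR with the SRC2-3 coregulator peptide after a 2 h room-temperature incubation.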
PKM2 act – qHTS Assay for Activators of Human Muscle isoform 2 Pyruvate Kinase; Pyruvate kinase PKM (Homo sapiens), P14618; purified PKM2, Kinase-Glo ATP luminescence, activation; response scale: 0% is enzyme alone, no compound; Potency, µM (highest dose often 57.5 µM), without a hit: at the top dose activation, most hits filed as activators; hit rate 0.34% among 260,000; AID 1631, 2009; note: % is set by controls: 0 for no effect and ±100 for the full control effect; nearly all actives have a fitted effect of over 55% in size
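Purified hPK-M2 (>95%) run at intermediate activity with 0.1 mM ADP and 0.5 mM PEP in 50 mM imidazole pH 7.2, KCl, MgCl2; 1 h room temperature. ATP formed read by Kinase-Glo luminescence; normalized to uninhibited and no-enzyme controls.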
PLK1 PBD block – qHTS for Inhibitors of PLK1-PDB (polo-like kinase 1 - polo-box domain): Primary Screen; Serine/threonine-protein kinase PLK1 (Homo sapiens), P53350; Plk1 PBD binding of FITC phosphopeptide, fluorescence polarization; Potency, µM, without a hit: max response, negative = inhibition, hits mostly inhibitors; hit rate 2.8% among 360,000; note: series mostly up to about 57 µM; % is set by controls: 0 for no effect and ±100 for the full control effect; nearly all actives have a fitted effect of over 65% in size
KAT2A inh – qHTS Assay for Inhibitors of GCN5L2; Potency, µM (top dose mostly 58.9 µM), for the others: at the top dose activity change, negative = inhibition, most hits filed as inhibitors; hit rate 0.21% among 390,000; AID 504327, 2011; GCN5L2 HAT assay, ThioGlo1 CoA-SH fluorescence; Histone acetyltransferase KAT2A (Homo sapiens), Q92830; note: % is set by controls: 0 for no effect and ±100 for the full control effect
Target sequence (Q92830 whole entry, looked up): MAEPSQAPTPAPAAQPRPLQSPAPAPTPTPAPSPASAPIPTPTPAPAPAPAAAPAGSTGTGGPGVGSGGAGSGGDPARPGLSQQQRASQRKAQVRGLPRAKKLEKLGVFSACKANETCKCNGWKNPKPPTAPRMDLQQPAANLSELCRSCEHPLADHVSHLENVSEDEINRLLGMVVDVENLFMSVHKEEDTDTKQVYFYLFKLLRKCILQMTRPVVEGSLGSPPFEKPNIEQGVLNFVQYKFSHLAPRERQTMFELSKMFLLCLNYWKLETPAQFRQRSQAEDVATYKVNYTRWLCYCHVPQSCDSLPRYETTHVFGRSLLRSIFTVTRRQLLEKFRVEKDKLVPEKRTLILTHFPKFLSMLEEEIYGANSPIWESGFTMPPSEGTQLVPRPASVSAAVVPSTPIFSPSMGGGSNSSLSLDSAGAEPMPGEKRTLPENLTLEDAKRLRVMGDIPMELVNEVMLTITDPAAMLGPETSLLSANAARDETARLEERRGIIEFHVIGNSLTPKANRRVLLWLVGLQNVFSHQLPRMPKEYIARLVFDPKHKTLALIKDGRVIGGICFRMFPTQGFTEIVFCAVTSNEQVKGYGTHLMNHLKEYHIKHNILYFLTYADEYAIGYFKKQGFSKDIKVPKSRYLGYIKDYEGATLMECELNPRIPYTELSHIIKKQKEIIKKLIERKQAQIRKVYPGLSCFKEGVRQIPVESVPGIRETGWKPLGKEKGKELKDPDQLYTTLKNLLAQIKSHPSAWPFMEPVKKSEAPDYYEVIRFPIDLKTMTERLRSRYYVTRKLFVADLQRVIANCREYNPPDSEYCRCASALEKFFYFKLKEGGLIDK
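GCN5L2 (20 nM) in 50mM HEPES pH 7.5, 0.1mM EDTA, 0.01% Tween-20 preincubated 15 min with compounds at room temperature. Reaction started with H3(1-25) 75uM, acetyl-CoA 70uM, ThioGlo1 50uM; CoA-thiol fluorescence (Ex340/Em540) read at 0 and 20 min.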
Mito fusion yeast – qHTS Assay for Small Molecule Inhibitors of Mitochondrial Division or Activators of Mitochondrial Fusion | hit rate 0.23% among 320,000 | AID 485298, 2010 | S. cerevisiae fusion-defective mutant growth rescue, CellTiterGlo 48 h | Potency, µM (highest dose often 46.1 µM), without a hit: at the highest dose growth rescue (activation), hits mostly activators; note: % of control where 0% means no effect; nearly all actives have a fitted effect of over 45% in size
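Read-out: ATP-based luminescence (CellTiterGlo, 10 min ambient) reporting growth of fusion-defective ts yeast after 48 hours at 37C on glycerol/ethanol YPEG medium in the presence of compound.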
GLS inhibitor – qHTS for Inhibitors of Glutaminase (GLS). Glutaminase kidney isoform, mitochondrial (Homo sapiens), O94925. GLS enzymatic activity, qHTS titration. Potency, µM (doses to about 45.5 µM), for the others: top-dose activity change, negative = inhibition, hits mostly inhibitors. hit rate 0.21% among 410,000. AID 624170, 2012; note: % is set by controls: 0 for no effect and ±100 for the full control effect
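hKGA in 45 mM KH2PO4 (pH 8.2), 0.02% Tween-20 with compound, then 1mM L-Glutamine (stock as added) plus glutamate oxidase/HRP/Amplex red coupling mix. Fluorescence read initially and after 30 min at RT; signal change reflects glutamate formation.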
Numbers without * were called inactive; ? = inconclusive; / = no result given. Hits are enriched below; roughly 3.4% of the tested compounds scored in any of these assays. Calls come from the whole dose curve; as a rule, active = well fitted curve in the direction sought with a large enough effect; inconclusive = small, poorly fitted or top-dose-only effect, or another doubt; inactive = no such curve, though single readings can be large; an effect the other way counts as inactive or inconclusive. Potency is the fitted concentration of half-maximal effect.

SMILES | VDR inhibitor | PKM2 act | PLK1 PBD block | KAT2A inh | Mito fusion yeast | GLS inhibitor
O=C(COC(=O)C1CCC(=O)N1)Nc1ccccc1Br (stereo not drawn) | 22µM* | 0% | 21µM* | 1% | -4% | -1%
O=C(O)c1cccc(S(=O)(=O)Nc2ccc(O)c(Sc3nc4ccccc4s3)c2)c1 | -27% | 0% | 21µM* | -15% | 3% | ?
CC(=O)c1ccc2c(c1)C1C=CCC1C(C(=O)O)N2 (stereo not drawn) | -16% | 7% | 7.5µM* | ? | -3% | 2.5µM*
CN(C)c1ccc(C=c2c3ccccc3n3c2c2ccccc2[n+]3C)cc1 | -93% | / | 24µM* | / | / | -11%
O=C(NCCc1c[nH]c2ccccc12)/C(=C\c1cccs1)NC(=O)c1ccccc1 | -5% | -1% | 27µM* | -2% | -8% | 20%
CC(=O)N/N=C/c1cc(C)n(-c2ccc(Br)cc2)c1C | 2% | 4% | 7% | -4% | -3% | -4%
O=C(CCSCc1cccc(F)c1)NCc1ccc(F)cc1 | ? | / | 7.5µM* | -6% | 11% | ?
CC(C)C[C@@H](CC(=O)N[C@@H](CCCN)CC(=O)N[C@@H]1CCNC[C@H]1C(=O)N[C@H](CC(=O)N[C@@H](CCC(=O)O)CC(=O)O)Cc1ccccc1)NC(=O)[C@@H]1CNCC[C@H]1N | 3% | / | / | / | / | /
CN(C)c1ccc(N/C=C/C(=O)C(C)(C)C)cc1 | 16µM* | 3% | -3% | -6% | -5% | 21%
COC(=O)N1CCc2c(sc(NC(=O)C3COc4ccccc4O3)c2C(N)=O)C1 (stereo not drawn) | 89µM* | / | 11µM* | -10% | 3% | 22%
CCNC(=S)NNC(=O)c1cccn(Cc2ccc(Cl)cc2Cl)c1=O | -3% | -1% | -13% | -5% | 1% | -22%
COc1ccccc1NC(=O)CSC(N)=O | 22µM* | 2% | -24% | -2% | -2% | 27%
COc1cccc(/C=C/C(=O)c2c(O)cc(C)oc2=O)c1O | ? | -8% | -12% | -7% | -16% | -5%
Cc1cc(/C=C2/NC(=O)N(Cc3ccccc3F)C2=O)c(C)n1C | -20% | 14% | 30µM* | -1% | 0% | 73%
COc1cc(/C=C/[N+](=O)[O-])ccc1OC(=O)c1cc2ccccc2oc1=O | ? | 0% | 13µM* | -13% | 2% | -1%
CCc1ccccc1NC(=O)CC(C)S(=O)(=O)c1ccc2c(c1)NC(=O)CO2 (stereo not drawn) | 10% | / | / | -7% | / | 0%
CC(C)(C)c1nnc2sc(SCC(=O)N3CCc4ccccc43)nn2c1=O | -12% | 1% | 27µM* | -3% | 12% | 7%
COCCN=c1scc(-c2cccs2)n1/N=C/c1ccc(O)c(O)c1O | -29% | ? | 7.5µM* | -25% | 12% | ?
COc1cc([N+](=O)[O-])ccc1NC(=O)CSc1nccn1C | -16% | 13µM* | -20% | -14% | 5% | -8%
c1ccc(-c2n[nH]c(-c3ccccc3)c2-c2nc3ccccc3[nH]2)cc1 | ? | 4% | 27µM* | ? | -1% | 40%
CC(C)c1nc2ccccc2c2nnc(SCC(=O)NCc3ccco3)n12 | -18% | 0% | 30µM* | 1% | 3% | 12%
C/C(=N/NC(N)=S)c1cc2ccc(O)cc2oc1=O | -13% | 1% | 30% | ? | 3% | 12%
O=C(C=Cc1ccccn1)c1ccccc1O | 56µM* | / | 21µM* | / | / | -1%
CC(=O)NC(CCC(N)=O)C(=O)O (stereo not drawn) | / | / | / | / | / | -6%
Cc1ccccc1-c1cncnc1NCCN1CCOCC1 | ? | / | / | -23% | / | /
SMILES | VDR inhibitor | PKM2 act | PLK1 PBD block | KAT2A inh | Mito fusion yeast | GLS inhibitor
COc1ccc(/C=C2\C(=N)N3N=C(CC(=O)N4CCOCC4)SC3=NC2=O)cc1 | -4% | / | -9% | -5% | 10% | 4%
COc1ccc(OC)c(C(c2nnnn2CC2CCCO2)N2CCN(C)CC2)c1 (stereo not drawn) | -5% | 1% | 0% | -7% | -2% | 4%
CC(CC(c1ccccc1)c1ccccc1)NC(C)(C)C (stereo not drawn) | / | / | / | / | / | 9%
CCOc1ccc2nc3c(cc2c1)CN(CCCO)C(=NCCOC)S3 | -20% | -4% | 11µM* | -19% | 16% | 4%
O=C(c1cn(-c2ccccc2)nc1-c1ccc(Br)cc1)N1CCOCC1 | -8% | 0% | -5% | -2% | 11µM* | -10%
CC(=O)Oc1ccc(N2C(=O)C3C(C2=O)C(C(=O)c2ccc(Cl)cc2)N2CCCC32)cc1 (stereo not drawn) | -5% | -18% | 24µM* | -16% | -13% | 1%
O=C1NC[C@H](CCCCN2C[C@H](Cc3ccccc3)N(CCc3ccc(O)cc3)C(=O)C2=O)N(CC2CCCCC2)C1=O | / | / | 0% | / | / | 2%
[N-]=[N+]=Nc1ccc(C(=O)CSC[C@H](NC(=O)CC[C@H](N)C(=O)O)C(=O)NCC(=O)O)cc1 | 45µM* | / | / | 7.9µM* | 1% | /
Cc1ccc(NC(=O)Nc2sc(=S)n(C)c2C)cc1 | -11% | 0% | ? | 0% | -1% | 9%
Cc1ccc(-c2noc(C3CC(=O)N(c4ccc5c(c4)OCCO5)C3)n2)cc1 (stereo not drawn) | 12% | / | / | -10% | / | -10%
COCCCNC(=O)CSc1nc2c(sc3ccccc32)c(=O)n1CCc1ccc(OC)c(OC)c1 | 4% | / | / | -9% | / | -5%
Cc1cccc(N2C(=O)CC(Sc3nnc(C)s3)C2=O)c1 (stereo not drawn) | -18% | -2% | 30µM* | -3% | -15% | -4%
O=c1[nH]c(/C=C\c2cccc(F)c2)nc(O)c1[N+](=O)[O-] | 40µM* | -1% | 0% | -1% | 3% | 1%
COc1cc(CC2COC(c3ccc(O)c(OC)c3)C2COC(C)=O)ccc1O (stereo not drawn) | 6% | ? | -29% | -16% | 3% | 11µM*
Cc1nc(-c2ccc(Cl)cc2)sc1C1(C)CC(c2ccc(F)cc2)=NO1 (stereo not drawn) | 12% | ? | 3% | 1% | -2% | -7%
